# Test system: CAMK1G
# Conditions: concentration: 1 μM, replicates: in singlicate; n = 1
# 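Further: KINOMEscan kinase panel screen.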
row,SMILES,%Inh
1,O=C(Nc1ccc2c(c1)OCO2)NC1CCN(c2ccnc(NCc3ccc(F)cc3)n2)CC1 [GSK1379859],0%
2,CC(C)(C)c1ccc(C(=O)Nc2cn3cc(-c4ccccc4)ccc3n2)cc1,0%
3,C[C@@H]1CC[C@H](C(=O)NC2CCCCC2)CN1c1cc(-c2ccc3c(N)n[nH]c3c2)nc(N)n1 [GSK2291363],22%
4,O=C(Nc1n[nH]c2nc(-c3ccccc3)c(Cl)cc12)C1CC1 [SB-734909],0%
5,COC(=O)c1c(-c2ccccc2)c2cc(Br)ccc2c(=O)n1Cc1ccc(NC(=O)CCC(=O)O)cc1,9%
6,O=C(Nc1n[nH]c2cc(-c3ccccc3F)ccc12)C1CC1 [SB-733371],0%
7,Cc1nc(N(C)[C@H]2CN(C(=O)CC#N)CC[C@H]2C)c2cc[nH]c2n1,1%
8,Cc1nn2c(=O)cc(N3CCOCC3)nc2n1Cc1cccc(Cl)c1Cl [GSK2342769],8%
9,Cc1cccc(-c2nc(Nc3ccc4c(cnn4C)c3)c3ccccc3n2)n1 [GW876731],0%
10,FC(F)(F)c1ccc(-c2ncn(CCCN3CCOCC3)c2-c2ccncc2)cc1 [SB-217780],3%
11,COc1cc(Nc2ccnc3ccc(C(F)(F)F)cc23)cc(OC)c1OC [GW577382],1%
12,CCS(=O)c1ccc(-c2coc3ccc(-c4nnc(C)o4)cc23)cc1 (stereo not shown),2%
13,O=c1cc(N2CCOCC2)nc2n(Cc3ccc(F)c(Cl)c3)ccn12 [GSK2297099],11%
14,CCC(=O)c1c(-c2ccccc2)c2cc(Cl)ccc2c(=O)n1Cc1cc(S(C)(=O)=O)n(CCC(C)(C)O)n1,33%
15,Cn1c(=O)c(F)c(Nc2ccc(I)cc2F)c2c(=O)n(OC[C@H](O)CO)cnc21,0%
16,COc1cc(OC)cc(-c2cc3cnc(N)nc3nc2NC(=O)NC(C)(C)C)c1,0%
17,Fc1cccc(CSc2nnc(-c3ccc4c(c3)CCO4)o2)c1,2%
18,COc1cc(Nc2nccc(N3CCC(NC(=O)C4COc5ccccc5O4)C3)n2)cc(OC)c1OC (stereo not shown) [GSK1379761],8%
19,O=C1NC(=O)C(c2ccccc2)=C1Nc1cccc(O)c1 [SB-390534],0%
20,CN(C)c1cc(-c2ccc3c(N)n[nH]c3c2)nc(N)n1 [GSK2219329],0%
21,Cc1ccc(Oc2ccc(Nc3ncnc4cc[nH]c34)cc2C)cn1,0%
22,CN1C(=O)C(Nc2ccccc2)=C(c2ccccc2)C1=O [SB-300079],0%

# Test system: CAMK1
# Conditions: concentration: 1 μM, replicates: in singlicate; n = 1
row,SMILES,%Inh
1,Cc1cccc(-c2cc(-c3c[nH]nc3-c3ccccn3)ccn2)c1 [GW679395],7%
2,COc1ccc(-c2coc3ccc(-c4nnc(SCc5cccc(C#N)c5)o4)cc23)cc1,26%
3,COc1ccc(CNC(=O)NC2CCN(c3ccnc(Nc4ccc(F)cc4)n3)C2)cc1 (stereo not shown) [GSK1379706],5%
4,COc1cc2ncn(-c3cc(OCc4ccncc4Br)c(C(N)=O)s3)c2cc1OC [GW854278],0%
5,Cc1nnc(-c2ccc(C)c(-c3ccc(C(=O)O)cc3)c2)o1 [GW608005],2%
6,COc1cc2ncn(-c3cc(OCCCc4ccccc4)c(C(N)=O)s3)c2cc1OC [GSK205189],14%
7,Cc1cc(Nc2nc(-c3cccc(C)n3)nc3ccccc23)ccn1 [GW872411],0%
8,Cc1ccc(-c2ccc3c(ccc4sc5c(c43)NC[C@@H](C)N=C5N(C)C)n2)cn1,0%
9,CCc1ccc(-c2ccc3c(c2)-c2nn(C)cc2S(=O)(=O)N3C)cc1,2%
10,Nc1n[nH]c2ncc(-c3ccccc3)cc12 [SB-517081],18%
11,Nc1ncnc2c1ncn2-c1cccc2ccccc12 [SKF-97184],20%
12,O=C(NCCNc1ccnc(Nc2ccc(F)cc2)n1)Nc1ccc2c(c1)OCO2 [GSK1379882],20%
13,O=C(Nc1n[nH]c2nc(-c3ccccc3)c(Br)cc12)C1CC1 [SB-708998],4%
14,Cl.NS(=O)(=O)c1cccc(Nc2cc(-c3ccc(F)cc3)n[nH]2)c1 [GW824645],0%
15,O=C(Nc1ccc2c(c1)OCO2)NC1CCN(c2ccnc(NCc3ccc(F)cc3)n2)CC1 [GSK1379859],16%
16,CC(C)(C)c1ccc(C(=O)Nc2cn3cc(-c4ccccc4)ccc3n2)cc1,0%
17,C[C@@H]1CC[C@H](C(=O)NC2CCCCC2)CN1c1cc(-c2ccc3c(N)n[nH]c3c2)nc(N)n1 [GSK2291363],35%
18,O=C(Nc1n[nH]c2nc(-c3ccccc3)c(Cl)cc12)C1CC1 [SB-734909],0%

row,SMILES,%Inh
1,COC(=O)c1c(-c2ccccc2)c2cc(Br)ccc2c(=O)n1Cc1ccc(NC(=O)CCC(=O)O)cc1,12%
2,O=C(Nc1n[nH]c2cc(-c3ccccc3F)ccc12)C1CC1 [SB-733371],0%
3,Cc1nc(N(C)[C@H]2CN(C(=O)CC#N)CC[C@H]2C)c2cc[nH]c2n1,22%
4,Cc1nn2c(=O)cc(N3CCOCC3)nc2n1Cc1cccc(Cl)c1Cl [GSK2342769],9%
5,Cc1cccc(-c2nc(Nc3ccc4c(cnn4C)c3)c3ccccc3n2)n1 [GW876731],10%
6,FC(F)(F)c1ccc(-c2ncn(CCCN3CCOCC3)c2-c2ccncc2)cc1 [SB-217780],0%
7,COc1cc(Nc2ccnc3ccc(C(F)(F)F)cc23)cc(OC)c1OC [GW577382],17%
8,CCS(=O)c1ccc(-c2coc3ccc(-c4nnc(C)o4)cc23)cc1 (stereo not shown),20%
9,O=c1cc(N2CCOCC2)nc2n(Cc3ccc(F)c(Cl)c3)ccn12 [GSK2297099],17%
10,CCC(=O)c1c(-c2ccccc2)c2cc(Cl)ccc2c(=O)n1Cc1cc(S(C)(=O)=O)n(CCC(C)(C)O)n1,7%
11,Cn1c(=O)c(F)c(Nc2ccc(I)cc2F)c2c(=O)n(OC[C@H](O)CO)cnc21,0%
12,COc1cc(OC)cc(-c2cc3cnc(N)nc3nc2NC(=O)NC(C)(C)C)c1,0%
13,Fc1cccc(CSc2nnc(-c3ccc4c(c3)CCO4)o2)c1,6%
14,COc1cc(Nc2nccc(N3CCC(NC(=O)C4COc5ccccc5O4)C3)n2)cc(OC)c1OC (stereo not shown) [GSK1379761],21%
15,O=C1NC(=O)C(c2ccccc2)=C1Nc1cccc(O)c1 [SB-390534],0%
16,CN(C)c1cc(-c2ccc3c(N)n[nH]c3c2)nc(N)n1 [GSK2219329],4%
17,Cc1ccc(Oc2ccc(Nc3ncnc4cc[nH]c34)cc2C)cn1,16%
18,CN1C(=O)C(Nc2ccccc2)=C(c2ccccc2)C1=O [SB-300079],0%

# — paper PMC5540273 (PLoS ONE, 2017)
